This passage reports inhibition results from PubChem BioAssay AID651710 (Broad Institute, 2012).

Each structure is given as a SMILES string. “And” between values parts separate entries of the source, which are not always exact repeats. Identical values can stand only once. Among all 360,000 compounds or so, about 1,600 (0.44%) were called active. The full list was thinned out, with actives kept by preference. Values without a mark were called inactive.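 Rule for the calls: active = every replicate showing at least 50% inhibition; inconclusive = mean inhibition at least 50% but not in every replicate; inactive = the rest.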

For this test, the target named is DNA repair protein RAD52 homolog (Homo sapiens) (UniProt P43351). The experiment in a line: blockers of RAD52 strand annealing activity – biochemical, FRET, single point, set 2, primary screen (AID 651710). The following applies: recombinant RAD52 DNA annealing, FRET fluorescence; at 18.7 µM; active compounds read high.
DNA repair protein RAD52 homolog (Homo sapiens), sequence (P43351 whole entry, looked up): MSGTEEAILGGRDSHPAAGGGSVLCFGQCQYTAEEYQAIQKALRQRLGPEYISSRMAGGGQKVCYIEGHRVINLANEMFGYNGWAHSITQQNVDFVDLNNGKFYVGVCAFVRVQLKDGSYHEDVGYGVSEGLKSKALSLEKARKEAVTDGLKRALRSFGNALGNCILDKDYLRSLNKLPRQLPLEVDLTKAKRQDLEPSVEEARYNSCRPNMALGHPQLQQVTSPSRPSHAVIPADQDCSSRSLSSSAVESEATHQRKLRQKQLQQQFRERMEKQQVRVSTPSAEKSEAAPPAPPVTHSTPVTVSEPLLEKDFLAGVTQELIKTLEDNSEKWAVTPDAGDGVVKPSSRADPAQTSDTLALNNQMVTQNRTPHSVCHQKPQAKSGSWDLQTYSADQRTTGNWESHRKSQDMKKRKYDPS
For the molecule `CCN1CCCC1CNC(=O)c1ccc2c(c1)NC(=O)/C(=C\c1ccccc1F)S2` (stereo not given), the inhibition was 87.1% (active). Under `CCCNC(=O)C[C@H]1C[C@H]2c3cc(NC(=O)NC4CCCCC4)ccc3O[C@H]2[C@H](CO)O1` stands 3.19%; under `Cc1ccc(-c2ccc3c(c2)O[C@@H](CN(C)C(=O)CC2CC2)[C@@H](C)CN([C@@H](C)CO)S3(=O)=O)cc1`, 18.4%. Next, `CC(O)c1ccc(OCCN(C)c2ccccn2)cc1` (stereo not given): -7.28%.

As to `CN(C)CC(=O)N1[C@H](CO)[C@@H](c2ccc(-c3cccc(C(=O)N(C)C)c3)cc2)[C@@H]1C#N`, the inhibition is -31.9%. Regarding `CS(=O)(=O)N1[C@H](C(=O)NCc2ccncc2)[C@@H](CO)[C@@H]2Cn3c(ccc(C4=CCCCC4)c3=O)[C@@H]21`, the inhibition was -1.92%. With `CN1CCN(C2Cc3ccc(Cl)cc3Sc3ccc(F)cc32)CC1` (stereo not given), the inhibition was 54.5% (active). Under `CCCC#Cc1ccc([C@@H]2[C@@H](CO)N3C(=O)CN(C(=O)Nc4ccc(F)cc4)C[C@@H]23)cc1` stands 6.28%. Regarding `COc1ccccc1C(=O)Nc1ccc2c(c1)C(=O)N(C)C[C@@H](OC)[C@@H](C)CN(CC1CC1)[C@@H](C)CO2`, the inhibition is 14.3%. Under `O=C(C[C@@H]1CC[C@@H]2[C@H](COC[C@H](O)CN2S(=O)(=O)c2ccc(Cl)cc2)O1)N[C@@H]1CCN(Cc2ccccc2)C1` stands 17.8%; under `COC1=C(N2CCOCC2)C(=O)c2ccccc2C1=O`, 96.8% (active). `CCCC#Cc1cnc2c(c1)C(=O)N([C@H](C)CO)C[C@H](C)[C@@H](CN(C)Cc1ccccc1)O2`: the inhibition was -1.46%. Consider `COCC#Cc1ccc2c(c1)O[C@@H](CN(C)C(=O)Nc1ccccc1F)[C@H](C)CN([C@H](C)CO)S2(=O)=O`, for which the inhibition was 11.1%. Under `NCCCNC(=S)NCCCN(Cc1ccc(Cl)cc1)c1ccc(Br)cn1` stands 95% (active). As to `COc1ccc2sc(N(CCCN(C)C)C(=O)c3ccc(S(=O)(=O)N(C)C4CCCCC4)cc3)nc2c1`, the inhibition is 62.7% (active).

`O=C(C1CCCCC1)N1CC(=O)N2[C@H](CO)[C@@H](c3ccc(-c4ccccc4F)cc3)[C@@H]2C1`: the inhibition is -8.61%. Under `C[C@@H]1CN([C@H](C)CO)C(=O)c2cc(NS(=O)(=O)c3cccs3)ccc2O[C@@H](C)CCCCO[C@@H]1CN(C)S(=O)(=O)c1cccs1` stands -0.96%; under `CCOC(=O)c1ccc(NC(=O)C2CC(=O)N(c3ccc4c(c3)OCCO4)C2)cc1` (stereo not given), -4.32%.

As for `CN(C)C(=O)c1cccc(-c2cnc3c(NC=O)cc(-c4ccc(F)cc4)cn23)c1`, the inhibition was -55.7%. Under `CC(C)[C@@H](C)/C=C/[C@@H](C)[C@H]1CC[C@@H]2[C@]1(C)CCC1[C@]23C=C[C@]2(C[C@@H](O)CC[C@]12C)N(c1ccc([N+](=O)[O-])cn1)O3` (stereo not given in full) stands 73.5% (active); under `C[C@H](CO)N1C[C@H](C)[C@@H](CN(C)Cc2ccc(-c3ccccc3)cc2)Oc2ccc(NC(=O)CCC(F)(F)F)cc2CC1=O`, 23.2%. Turning to `CCCNC(=O)[C@@H]1[C@@H](CO)[C@@H]2Cn3c(cccc3=O)[C@H]1N2C(=O)C1CC1`, the inhibition is -0.051%.

For `CCc1c(C)nc2c(-c3ccccc3)c(C)nn2c1Nc1ccc(NC(C)=O)cc1`, the inhibition is -12.3%. Next, `CN(C)CC(=O)Nc1ccc2c(c1)[C@H]1C[C@@H](CC(=O)NCc3ccc(-c4ccccc4)cc3)O[C@H](CO)[C@H]1O2`: 60.2% (active); `COc1ccc(N(Cc2ccc(N(C)C)cc2)C(=O)c2ccc(S(C)(=O)=O)cc2)cc1`: 2.51%.

For `O=C(/C=C/c1ccc(Cl)cc1)Nc1ccc(Br)cn1`, the inhibition was -0.893%. Regarding `C[C@H]1CN([C@@H](C)CO)C(=O)Cc2cc(NS(=O)(=O)c3ccc(Cl)cc3)ccc2O[C@@H]1CN(C)S(=O)(=O)c1ccccc1`, the inhibition is 0.925%.

For `COc1ccc(NC(=O)Nc2ccc3c(c2)[C@@H]2C[C@H](CC(=O)N4CCCCC4)O[C@H](CO)[C@@H]2O3)cc1`, the inhibition is -6.62%.

`Cc1nc2ccccc2c2oc(C(=O)NCCCN3CCC(C)CC3)cc12`: the inhibition was 24.5%. Regarding `C[C@@H]1CN([C@H](C)CO)C(=O)CCCn2cc(nn2)CO[C@H]1CN(C)C(=O)Nc1ccc(N2CCCCC2)cc1`, the inhibition was -12.3% and -1.13% and -23.2%.

As to `COc1ccc(NC(=O)N(C)C[C@@H]2Oc3ccc(NC(=O)CCC(F)(F)F)cc3C(=O)N([C@@H](C)CO)C[C@H]2C)cc1`, the inhibition is -4.28%. For `CCN(CC(=O)Nc1ccc(NC(C)=O)cc1)C(=O)C1CC(=O)N(c2ccc3c(c2)OCCO3)C1` (stereo not given), the inhibition was 74.7% (active). With `Cc1c(CCOC(=O)c2cc([N+](=O)[O-])ccc2Cl)sc[n+]1CCCCS(=O)(=O)[O-]`, the inhibition was -6.18%. `CN(C)C(=O)C[C@@H]1C[C@@H]2c3cc(NC(=O)C4CCOCC4)ccc3O[C@@H]2[C@@H](CO)O1`: the inhibition is -0.675%. Next, `CO[C@H]1CN(C)C(=O)c2ccc(NC(C)=O)cc2OC[C@H](C)N(CC2CC2)C[C@@H]1C`: 5.82%; `CO[C@H]1CN(C)C(=O)c2ccc(NC(=O)c3cccc(F)c3)cc2OC[C@@H](C)N(C(C)=O)C[C@@H]1C`: 3.49%; `C[C@H](CO)N1C[C@H](C)[C@H](CN(C)C(=O)Nc2ccc3c(c2)OCO3)Oc2ccc(NC(=O)Nc3ccccc3)cc2CC1=O`: -4.77%. Consider `C[C@@H]1CN([C@@H](C)CO)C(=O)Cc2cc(NC(=O)Nc3ccc4c(c3)OCO4)ccc2O[C@H]1CN(C)S(=O)(=O)c1ccccc1`, for which the inhibition was 2.34%. `CN(C)CC#Cc1ccc([C@H]2[C@H](CO)N3CCCCN(CC4CC4)C[C@@H]23)cc1`: the inhibition is 65.4% (active). For `CC=Cc1ccc2n(c1=O)C[C@@H]1[C@@H](CO)[C@H](C(=O)NCCCN3CCOCC3)[C@H]2N1Cc1cocn1` (mixture of isomers), the inhibition was -8.14%. As to `C[C@@H]1CCCCO[C@H](CN(C)C(=O)CCCN(C)C)[C@H](C)CN([C@@H](C)CO)C(=O)c2cc(NS(=O)(=O)c3ccc(Cl)cc3)ccc2O1`, the inhibition is 52.5% (active). For `Cc1ccc2c(c1)C1CN(C)CCC1N2S(=O)(=O)c1cccc(F)c1` (stereo not given), the inhibition was -19.1%. Turning to `O=C(C1CCCCC1)N1CC2(C1)[C@H](c1ccccc1)[C@H](CO)N2CC1CCCC1`, the inhibition is -23.5%. Next, `CN(C)CCNC(=O)c1ccc(Cl)c2cc3ccccc3nc12`: 94.5% (active); `COc1ccc2c3c([nH]c2c1)[C@H](CO)N(C(=O)c1ccccc1)CC31CCN(S(=O)(=O)c2cccs2)CC1`: 2.57%.
